Drawing on PubChem BioAssay AID1851 (National Center for Advancing Translational Sciences (NCATS), 2009), this text covers AC50 and activity, negative = inhibition for 91 compounds.

Several values for one entry are separate records, joined by “and”; a condition that tells them apart may be missing. Equal values may be shown once. Out of some 16,000 compounds screened, about 5,700 (36%) were called active. Not shown: some 24% with an inconclusive outcome. Calls follow the shape of the dose curve; as a rule, active = well fitted curve in the direction sought with a large enough effect; inconclusive = small, poorly fitted or top-dose-only effect, or effect the other way; inactive = no such curve, though single readings can be large or run the other way. Some of the results follow.

For orientation: AC50 means the midpoint of the concentration-response curve, whichever way the signal moves.
% is scaled to controls: 0 for no effect and ±100 for the full control effect.

Sequence of Cytochrome P450 1A2 (Homo sapiens) (P05177 whole entry, looked up): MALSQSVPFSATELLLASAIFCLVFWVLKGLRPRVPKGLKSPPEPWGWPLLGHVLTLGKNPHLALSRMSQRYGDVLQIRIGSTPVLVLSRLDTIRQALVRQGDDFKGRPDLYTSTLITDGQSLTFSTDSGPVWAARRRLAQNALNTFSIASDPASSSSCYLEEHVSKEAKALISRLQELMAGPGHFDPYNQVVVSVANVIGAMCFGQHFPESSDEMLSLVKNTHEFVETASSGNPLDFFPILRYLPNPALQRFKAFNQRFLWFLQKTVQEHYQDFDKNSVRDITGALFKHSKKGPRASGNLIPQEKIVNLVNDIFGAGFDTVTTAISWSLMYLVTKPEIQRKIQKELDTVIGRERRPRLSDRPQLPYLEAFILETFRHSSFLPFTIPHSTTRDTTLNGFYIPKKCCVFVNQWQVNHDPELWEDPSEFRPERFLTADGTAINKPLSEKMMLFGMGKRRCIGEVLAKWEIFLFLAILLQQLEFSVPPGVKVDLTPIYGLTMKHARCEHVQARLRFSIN

The assay addresses Cytochrome P450 1A2 (Homo sapiens) (UniProt P05177). Put plainly: Cytochrome panel assay with activity outcomes. The following applies: recombinant CYP, pro-luciferin dealkylation, luminescence, p450-cyp1a2; series mostly up to 57.1 µM.
Regarding `COc1ccccc1OCCOc1ccc(/C=C2/C(=N)N3OC(C)=CC3=NC2=O)cc1OC`, the AC50 entry is “inactive”. With `CC(C)(C)c1ccc(OCC(=O)NNC(=O)CCc2ccccc2)cc1`, the AC50 entry was “inactive”. On to `COCc1nnc(NC(=O)c2ccc(S(=O)(=O)N3CCCCCC3)cc2)o1`, for which the AC50 result is “inactive”. With `CCN(CC)Cc1c(O)ccc2c(=O)c(Oc3ccccc3OC)coc12`, the AC50 result was “inactive”.

With `Cc1ccc(C2CC2C(=O)NN)cc1` (stereo unspecified), the AC50 was 316 nM (active).

As to `CCCCCOC(=O)c1c(N)n(CCOC)c2nc3ccccc3nc12`, the concentration at half-maximal activity (AC50) was 1000 nM (active). In the case of `CC1(C)S[C@@H]2[C@H](NC(=O)[C@@H](NC(=O)N3CCNC3=O)c3ccccc3)C(=O)N2[C@H]1C(=O)O`, the activity, negative = inhibition is 1.79% [at 25.6 µM] (inactive). For `CCN1C(=O)N[C@@H](c2ccccc2)C1=O`, the activity, negative = inhibition was -16.1% [at 25.6 µM] (inactive).

As to `CCOc1ccccc1Oc1coc2cc(OC)ccc2c1=O`, the AC50 is 5010 nM (active). As to `CN(C)Cc1cc(C(C)(C)C)ccc1-c1ccc(C(C)(C)C)cc1CN(C)C`, the activity, negative = inhibition is -17.9% [at 2.29 µM] (inactive). On to `C/C(=N\Nc1ccc([N+](=O)[O-])cc1)c1cccc(N)c1`, for which the concentration at half-maximal activity (AC50) is 1260 nM (active). On the same count and under the same terms, to `Cc1ccc(NS(=O)(=O)c2ccccc2Cl)c2c1CC(C)(C)O2` belongs 1260 nM (active).

Consider `NC(=O)C(=O)O`, for which the AC50 entry is “inactive”.

In the case of `Cc1ccc(-n2nc3c(c2NC(=O)c2cccs2)CSC3)cc1`, the AC50 is 1580 nM (active).

Take `Cc1cc(C)c2c(-n3cccc3)nn(CC#N)c2n1`: the AC50 is 2510 nM (active).

As for `COC(=O)[C@@]1(Cc2ccc(F)cc2)[C@H]2c3cc(C(=O)N4CCCC4)n(CCc4c[nH]c5ccccc45)c3C[C@H]2CN1C(=O)c1ccccc1`, the AC50 result is “inactive”. For the compound `O=S(=O)(c1ccccc1)N1CCC[C@@]2(CCN(c3ccncc3)C2)C1`, the AC50 entry is “inactive”. As for `CC1=C(C)/C(=N\OC(=O)/C=C/c2ccccc2)C=CC1=O`, the half-maximal activity concentration (AC50) was 14100 nM (active). For `CC(C)NC(=O)/C(=N\O)c1ccccc1`, the AC50 entry was “inactive”. With `Cc1ccc2nc(SCC(=O)c3ccc4c(c3)OCO4)[nH]c2c1`, the AC50 was 1000 nM (active). Same read-out and setting: to `CCOC(=O)NC(=O)CSc1nc2ccc(OCC)cc2[nH]1` belongs 2510 nM (active); to `Cc1ccc2nc(SCC(=O)Nc3nnc(SCC(N)=O)s3)[nH]c2c1`, 14100 nM (active). Take `C/C(=N/NC(=O)c1ccc(NC(=O)c2ccc(F)cc2)cc1)c1ccccc1`: the AC50 entry is “inactive”. The same measure, in the same setting: to `O=C(N/N=C\c1ccc2c(c1)CCC2)c1ccccc1O` belongs 2000 nM (active); to `O=C(CCCN1CCC(O)(c2cccc(C(F)(F)F)c2)CC1)c1ccc(F)cc1`, “inactive”. As for `OCCN1CCN(CCOc2cccc(Cl)c2)CC1`, the AC50 entry is “inactive”. Consider `Cc1cc(C)n2nc(SCC(=O)N/N=C/c3ccccc3F)nc2n1`, for which the concentration at half-maximal activity (AC50) is 15800 nM (active). The same measure, in the same setting: the result for `C[C@@H]1CCC[C@H](C)N1NC(=O)c1ccc(Cl)c(S(N)(=O)=O)c1` reads “inactive”. Still for that read-out and setting: the result for `Cc1cc(C)nc(SCC(=O)N/N=C\c2sccc2C)n1` reads 12600 nM (active); that for `C=CCN=C1CC(C)(C)CC(=O)/C1=C(\O)c1ccccc1`, “inactive”; that for `Cc1cccc(N(C)C(=S)Oc2ccc3ccccc3c2)c1`, 2510 nM (active). Consider `CC(=O)NCCNc1nc(-c2cccc(NS(C)(=O)=O)c2)nc2ccccc12`, for which the AC50 was 15800 nM (active). On the same count and under the same terms, the result for `CN(C)c1oc(-c2ccccc2)nc1C#N` reads 3160 nM (active); that for `COc1ccc(OC)c(S(=O)(=O)N2CCC(C(=O)NCCc3ccccc3)CC2)c1`, “inactive”; that for `CCC(=S)/C=C1\Sc2ccc3ccccc3c2N1CCCS(=O)(=O)O`, “inactive”.

With `O=C1C(O)=C(O)C(=O)C(O)=C1O`, the AC50 result was “inactive”. On the same count and under the same terms, to `COc1ccc(OC)c(CNC(=O)CCNC(=O)Cn2ccc3ccccc3c2=O)c1` belongs “inactive”. Same read-out and setting: to `Cc1ccc(C(=O)COC(=O)c2ccc3c(c2)C(=O)N(c2cccc4ncccc24)C3=O)cc1C` belongs “inactive”.

Consider `COc1ccc2nc(SCC(=O)c3ccco3)[nH]c2c1`, for which the AC50 was 7080 nM (active).

For the compound `Cc1c(C)n(C(=O)CN2CCC(C)CC2)c2ccccc12`, the AC50 was 4470 nM (active). `Cn1ccnc1C[C@@](C)(O)c1ccccc1`: the activity, negative = inhibition is -14.2% [at 11.4 µM] (inactive).

For the compound `CC1(C)CC(NCc2ccc3c(c2)OCO3)CCO1` (stereo unspecified), the AC50 entry is “inactive”. The same measure, in the same setting: the result for `CCN(CC)c1nc2ccccc2[nH]1` reads 15800 nM (active); that for `CCOC(=O)c1c(C)oc2c1cc(O)c1ccccc12`, 63.1 nM (active); that for `CCOC(=O)c1c(C)oc2c1c(C=NC1CCS(=O)(=O)C1)c(O)c1ccccc12` (stereo unspecified), 1260 nM (active).

`CC(=O)OC[C@@H]1O[C@H](C/C=N\OC[C@@H](O)COCc2ccco2)C=C[C@@H]1OC(C)=O`: the activity, negative = inhibition was 1.52% [at 11.4 µM] (inactive). Take `Cc1ccc(S(=O)(=O)Nc2nc(C)c(NC(=O)Nc3ccc(Cl)cc3Cl)s2)cc1`: the AC50 entry was “inactive”. The same measure, in the same setting: to `CCS(=O)(=O)N1CCC(C(=O)NCc2ccc(F)cc2Cl)CC1` belongs “inactive”; to `COc1ccc(-c2cc(C(F)(F)F)nc(SCc3cccc(C(=O)O)c3)n2)cc1`, 7080 nM (active).

In the case of `c1ccc(-c2nc(N3CCCCCC3)nc(-n3ccnc3)n2)cc1`, the half-maximal activity concentration (AC50) is 1260 nM (active). Regarding `O=C1C2=C(Nc3cc([N+](=O)[O-])ccc3N2)O[C@@H]1c1c[nH]c2ccc(COc3ccccc3)cc12`, the AC50 was 2510 nM (active). As to `C=C(C)C1Cc2nc(N)nc(C)c2C1` (stereo unspecified), the concentration at half-maximal activity (AC50) was 3160 nM (active).

Consider `COc1ccc(OC)c(NC(=O)Cn2cccc2)c1`, for which the half-maximal activity concentration (AC50) was 6310 nM (active). Same read-out and setting: to `Cc1ccc(C(=O)NCc2ccc(N3CCN(C(=O)OC(C)(C)C)CC3)cc2)cc1` belongs “inactive”; to `CCCCCCC/C=C\CCCCCCCCC(=O)O`, 31600 nM (active); to `CCN(CC)c1ncnc2c1sc1nc(C)cc(C)c12`, 1410 nM (active). On the same count and under the same terms, the result for `CCCCOc1ccc(CC(=O)NO)cc1` reads 1580 nM (active); that for `CSc1nc2nc3c(c(=O)n2[nH]1)CN(Cc1ccccc1)CC3`, 3160 nM (active). As for `CCCNC(=O)OC[C@H]1O[C@@H](CCO/N=C\[C@@H](NS(=O)(=O)c2ccc(C)cc2)[C@H](C)/C=C\CC(=O)OC)C=C[C@@H]1Oc1ccc(OC)cc1`, the activity, negative = inhibition is 2.17% [at 11.4 µM] (inactive). On the same count and under the same terms, the result for `C=C1c2cccc(O)c2C(O)=C2C(=O)[C@@]3(O)C(O)=C(C(N)=O)C(=O)[C@@H](N(C)C)[C@@H]3[C@@H](O)[C@H]12` reads -1.08% [at 25.6 µM] (inactive). Take `O=C(CCN1CCOCC1)Nc1ccc(F)cc1F`: the activity, negative = inhibition was -11.8% [at 11.4 µM] (inactive). `COc1cc(N)c(Cl)cc1C(=O)CCC1CCN(CCNS(C)(=O)=O)CC1`: the AC50 result is “inactive”. Turning to `CCC[C@@H]1C[C@@]1(CCC)C(NS(=O)(=O)c1cccc2cccnc12)c1ccc(Cl)cc1` (stereo partly specified), the AC50 entry was “inactive”. As for `O=C(O)[C@H](Cc1c[nH]c2ccccc12)N1C(=O)c2ccccc2C1=O`, the activity, negative = inhibition is -8.32% [at 2.29 µM] (inactive). With `CCOCCCn1cnc2c(c1=O)c1nc3ccccc3nc1n2-c1ccccc1`, the concentration at half-maximal activity (AC50) was 4470 nM (active). As to `Cn1c(=O)c(-c2ccccc2)nc2cnc(Oc3ccccc3)nc21`, the AC50 is 2000 nM (active). Take `Cc1cc2c(cc1C)NC1=C(N2)O[C@H](c2c[nH]c3ccc(COc4ccccc4)cc23)C1=O`: the AC50 is 2510 nM (active). As for `CC(=O)OC[C@H]1O[C@@H](O/N=C2/[C@H]3O[C@@H]3[C@@H](O)[C@H]3[C@H]2CCn2c(=O)n(-c4ccccc4)c(=O)n23)[C@H](OC(C)=O)[C@@H](OC(C)=O)[C@@H]1OC(C)=O`, the activity, negative = inhibition was 1.98% [at 11.4 µM] (inactive).

Turning to `C/C(CC(=O)NCCCN1CCOCC1)=N\NC(=O)COc1ccc(Cl)cc1`, the AC50 is 2510 nM (active). Take `CC(C)NC(=O)C(C)n1cccc1C(=O)c1ccccc1` (stereo unspecified): the AC50 is 25100 nM (active). For the compound `O=c1[nH]c(=O)n([C@@H]2C[C@H](O)[C@H](CO)O2)cc1C(F)(F)F`, the AC50 entry is “inactive”. Same read-out and setting: to `Cn1c(=O)n(C)c2cc(/C=N/n3cnnc3)ccc21` belongs 6310 nM (active); to `Cc1ccccc1-c1nc(CS(=O)CC(=O)NCCN2CCN(Cc3ccccc3)CC2)c(C)o1` (stereo unspecified), “inactive”.

`Oc1ccccc1CNn1cnnc1`: the AC50 entry was “inactive”.

Turning to `COC(=O)[C@@]1(Cc2ccc(OC)cc2)[C@H]2c3cc(C(=O)N4CCCC4)n(CCc4c[nH]c5ccc(O)cc45)c3C[C@H]2CN1C(=O)c1ccccc1`, the AC50 result is “inactive”. The same measure, in the same setting: the result for `CCCCN=c1sc(C(=O)OC)cc(=O)n1CCCC` reads 251 nM (active); that for `CN(C)CCN1C(=O)C(O)=C(C(=O)c2cc3ccccc3o2)C1c1cccc(Br)c1` (stereo unspecified), “inactive”; that for `COCC(=O)N1CCC2(CC1)CN(c1ccccn1)C2`, “inactive”. Same read-out and setting: to `CS(=O)(=O)Nc1cccc(-c2nc(Nc3ccncc3)c3ccccc3n2)c1` belongs 631 nM (active).

As to `CC12c3ccccc3C(c3ccccc31)C1C(=O)N(Cc3cccnc3)C(=O)C12` (stereo unspecified), the AC50 result was “inactive”. For `CCC(=O)OCC(=O)[C@@]1(OC(=O)CC)[C@H](C)C[C@@H]2[C@H]3CCC4=CC(=O)C=C[C@]4(C)[C@]3(Cl)[C@@H](O)C[C@@]21C`, the activity, negative = inhibition was -7.99% [at 25.6 µM] (inactive).

Consider `Cc1[nH]c(=O)c(C(=O)/C=C/c2ccccc2F)c2c1CCCC2`, for which the concentration at half-maximal activity (AC50) is 11200 nM (active). Same read-out and setting: to `NC(=O)NCc1ccc(Cl)cc1` belongs “inactive”. Consider `COc1ccc2nc(SCC(=O)Nc3ccc4c(c3)OCCO4)[nH]c2c1`, for which the AC50 is 5620 nM (active).

With `COCCNC(=O)c1ccc2c(c1)nc(C)n2-c1cc(OC)c(OC)c(OC)c1`, the AC50 result was “inactive”.

For `Cc1nc(SC2CC(=O)N(c3ccc([N+](=O)[O-])cc3)C2=O)nc2c1CCCC2` (stereo unspecified), the AC50 result is “inactive”. Consider `CN[C@]1(C)[C@H]2CC[C@@H](C2)C1(C)C`, for which the AC50 result is “inactive”.

As to `COC(=O)[C@@]1(Cc2ccc(OC)cc2)[C@@H]2C(=CC(=O)[C@H]2CC(=O)C(=O)N2CCCC2)CN1C(=O)c1ccccc1`, the AC50 entry was “inactive”.

Take `O=P(O)(O)O[C@@H]1O[C@H](CO)[C@@H](O)[C@H](O)[C@@H]1O`: the activity, negative = inhibition was -16.5% [at 11.4 µM] (inactive). With `CC(=O)c1cccc(NC(=O)c2csc(-n3nc(C)cc3C(F)(F)F)n2)c1`, the concentration at half-maximal activity (AC50) was 3160 nM (active). For the compound `CCc1cc2c(nc1CC)CCN(CC/C(C)=N/O[C@@H](C)c1cn([C@H](CO)Cc3ccccc3)nn1)C2`, the activity, negative = inhibition is -13.3% [at 11.4 µM] (inactive) and 1.01% [at 11.4 µM] (inactive).
